# Measured values published in PubChem BioAssay.
# A number with no mark means an inactive call. Calls of active or inactive are those of the source.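 The calls were made as follows, unless noted: active = mean inhibition above 46.68%, the untreated control wells mean plus 3 SD; inactive = the rest.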
# Experiments:
# [1] = target: Nuclear receptor coactivator 1 (Homo sapiens) (UniProt Q15788); test: NCOA1 GAL4-fusion reporter inhibition – cell-based, luminescence, quadruplicate, confirmation (AID 588820); details: HEK293 GAL4-SRC1 luciferase reporter, at 3.6 µM, stronger effect = higher value;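 also: 0% = DMSO wells and 100% = gossypol 36 µM treated wells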
# Nuclear receptor coactivator 1 (Homo sapiens), sequence (Q15788 whole entry, looked up, the tested form may be a part): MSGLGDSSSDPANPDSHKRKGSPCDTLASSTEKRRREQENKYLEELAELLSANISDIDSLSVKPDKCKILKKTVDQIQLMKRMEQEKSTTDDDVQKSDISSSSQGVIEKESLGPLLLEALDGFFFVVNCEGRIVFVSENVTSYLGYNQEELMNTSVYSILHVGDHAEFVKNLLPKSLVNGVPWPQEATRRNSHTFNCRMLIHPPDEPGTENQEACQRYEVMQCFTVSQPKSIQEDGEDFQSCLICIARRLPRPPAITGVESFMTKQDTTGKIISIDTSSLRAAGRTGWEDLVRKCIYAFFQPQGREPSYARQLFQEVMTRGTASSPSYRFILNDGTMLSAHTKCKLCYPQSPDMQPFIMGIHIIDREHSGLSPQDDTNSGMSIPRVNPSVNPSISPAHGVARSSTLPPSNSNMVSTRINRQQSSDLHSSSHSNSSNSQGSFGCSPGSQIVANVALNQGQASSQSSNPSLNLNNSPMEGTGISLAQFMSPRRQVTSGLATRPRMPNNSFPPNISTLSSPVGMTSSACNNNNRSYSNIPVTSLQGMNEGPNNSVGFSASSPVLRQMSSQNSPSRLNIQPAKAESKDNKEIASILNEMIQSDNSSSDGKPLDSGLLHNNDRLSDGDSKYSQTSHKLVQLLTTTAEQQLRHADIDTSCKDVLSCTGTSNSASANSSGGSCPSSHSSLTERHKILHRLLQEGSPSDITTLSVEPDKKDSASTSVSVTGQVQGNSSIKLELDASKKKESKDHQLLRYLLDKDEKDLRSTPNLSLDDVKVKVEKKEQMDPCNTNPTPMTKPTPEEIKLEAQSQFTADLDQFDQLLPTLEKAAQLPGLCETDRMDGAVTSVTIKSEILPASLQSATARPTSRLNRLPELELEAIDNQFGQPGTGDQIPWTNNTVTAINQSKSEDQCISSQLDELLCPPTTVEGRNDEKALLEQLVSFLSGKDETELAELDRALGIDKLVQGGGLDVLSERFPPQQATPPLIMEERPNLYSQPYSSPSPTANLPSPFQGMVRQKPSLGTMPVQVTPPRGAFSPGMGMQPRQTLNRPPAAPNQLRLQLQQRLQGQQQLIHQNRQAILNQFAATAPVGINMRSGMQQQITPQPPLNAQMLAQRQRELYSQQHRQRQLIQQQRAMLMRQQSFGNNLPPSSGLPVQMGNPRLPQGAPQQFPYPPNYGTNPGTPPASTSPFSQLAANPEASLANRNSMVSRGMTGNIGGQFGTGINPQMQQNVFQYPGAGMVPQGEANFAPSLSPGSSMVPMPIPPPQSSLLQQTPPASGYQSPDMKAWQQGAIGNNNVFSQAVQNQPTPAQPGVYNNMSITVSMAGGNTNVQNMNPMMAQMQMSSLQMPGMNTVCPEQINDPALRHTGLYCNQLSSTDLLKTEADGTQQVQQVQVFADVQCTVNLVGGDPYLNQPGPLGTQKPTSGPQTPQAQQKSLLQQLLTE
# [2] = repression of VP16-driven luciferase reporter – cell-based, luminescence, high throughput, counter-screen for SRC1 inhibitor project (AID 588824; in the data active = inhibition above about 25%); details: cell-based VP16 transactivation luciferase luminescence; at 3.6 µM; stronger effect = higher value
# [3] = target: Nuclear receptor coactivator 3 (Homo sapiens) (UniProt Q9Y6Q9); test: NCOA3 GAL4-fusion reporter inhibition – cell-based, luminescence, quadruplicate, confirmation (AID 588792;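 active = mean inhibition over 43.08%, the solvent-only control mean plus 3 SD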;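 also: 0% = DMSO treated cells and 100% = gossypol at 36 µM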); details: HEK293 GAL4-SRC3 luciferase reporter, at 3.6 µM, stronger effect = higher value
# Nuclear receptor coactivator 3 (Homo sapiens), sequence (Q9Y6Q9 whole entry, looked up, the tested form may be a part): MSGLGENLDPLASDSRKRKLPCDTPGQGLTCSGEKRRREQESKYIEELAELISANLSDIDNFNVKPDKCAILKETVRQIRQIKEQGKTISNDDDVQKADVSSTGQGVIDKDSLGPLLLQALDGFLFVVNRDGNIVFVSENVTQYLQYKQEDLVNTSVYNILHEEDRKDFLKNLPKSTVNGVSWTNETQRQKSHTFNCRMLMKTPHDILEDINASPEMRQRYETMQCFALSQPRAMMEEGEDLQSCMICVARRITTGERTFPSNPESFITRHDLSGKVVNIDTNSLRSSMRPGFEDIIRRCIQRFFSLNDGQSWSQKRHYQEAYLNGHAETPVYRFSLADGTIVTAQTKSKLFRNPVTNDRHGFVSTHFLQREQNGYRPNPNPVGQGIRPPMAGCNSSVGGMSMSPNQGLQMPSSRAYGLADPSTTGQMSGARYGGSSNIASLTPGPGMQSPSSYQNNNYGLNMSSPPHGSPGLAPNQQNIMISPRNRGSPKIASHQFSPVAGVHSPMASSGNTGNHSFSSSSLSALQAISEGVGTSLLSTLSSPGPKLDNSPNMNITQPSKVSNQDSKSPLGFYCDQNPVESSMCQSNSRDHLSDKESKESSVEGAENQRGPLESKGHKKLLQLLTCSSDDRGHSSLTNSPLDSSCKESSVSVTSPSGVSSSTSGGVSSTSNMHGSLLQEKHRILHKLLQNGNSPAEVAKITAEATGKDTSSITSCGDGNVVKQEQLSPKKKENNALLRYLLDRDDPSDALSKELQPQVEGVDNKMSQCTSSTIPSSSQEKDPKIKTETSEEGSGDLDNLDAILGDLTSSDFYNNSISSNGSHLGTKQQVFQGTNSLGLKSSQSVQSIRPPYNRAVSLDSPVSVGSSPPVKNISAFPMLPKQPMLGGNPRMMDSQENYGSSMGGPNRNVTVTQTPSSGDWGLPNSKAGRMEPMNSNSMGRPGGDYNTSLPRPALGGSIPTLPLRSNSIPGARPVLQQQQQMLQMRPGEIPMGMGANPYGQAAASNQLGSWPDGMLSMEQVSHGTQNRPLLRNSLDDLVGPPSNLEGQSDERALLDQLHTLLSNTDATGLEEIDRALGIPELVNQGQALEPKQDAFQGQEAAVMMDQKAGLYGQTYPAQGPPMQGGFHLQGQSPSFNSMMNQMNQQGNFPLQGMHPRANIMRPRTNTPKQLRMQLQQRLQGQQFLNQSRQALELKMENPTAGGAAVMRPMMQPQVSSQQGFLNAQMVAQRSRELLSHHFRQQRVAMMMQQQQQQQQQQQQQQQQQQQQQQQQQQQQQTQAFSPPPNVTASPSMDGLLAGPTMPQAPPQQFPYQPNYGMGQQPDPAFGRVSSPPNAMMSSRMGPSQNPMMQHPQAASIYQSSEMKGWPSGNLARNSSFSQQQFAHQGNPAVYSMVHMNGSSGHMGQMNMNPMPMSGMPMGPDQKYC
# [4] = tested on: transactivating tegument protein VP16 (Human herpesvirus 1), Gal4-VP16 luciferase reporter; test: repression of VP16-driven luciferase reporter – cell-based, luminescence, high throughput, counter-screen for SRC3 inhibitor project (AID 588794; in the data active = inhibition above about 30%); details: mammalian cells, at 3.6 µM, stronger effect = higher value
# [5] = tested on: transactivating tegument protein VP16 (Human herpesvirus 1); test: compounds suppressing VP16-driven luciferase signal – cell-based, luminescence, single concentration, counter-screen for SRC2 inhibitor project (AID 652007; in the data active = inhibition above about 36%); details: cell-based VP16 transactivation luciferase reporter, at 8.9 µM, stronger effect = higher value
# [6] = target: Nuclear receptor coactivator 2 (Homo sapiens) (UniProt Q15596); test: inhibition of GAL4-SRC2 driven luciferase expression – cell-based, luminescence, HEK293, triplicate, confirmation (AID 652008;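 active = mean inhibition above 46.5%, the solvent-only control mean plus 3 SD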;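 also: 0% = DMSO-treated cells and 100% = Gossypol at 36 µM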); details: HEK293 GAL4-SRC2 luciferase reporter, at 8.9 µM, stronger effect = higher value
# Nuclear receptor coactivator 2 (Homo sapiens), sequence (Q15596 whole entry, looked up, the tested form may be a part): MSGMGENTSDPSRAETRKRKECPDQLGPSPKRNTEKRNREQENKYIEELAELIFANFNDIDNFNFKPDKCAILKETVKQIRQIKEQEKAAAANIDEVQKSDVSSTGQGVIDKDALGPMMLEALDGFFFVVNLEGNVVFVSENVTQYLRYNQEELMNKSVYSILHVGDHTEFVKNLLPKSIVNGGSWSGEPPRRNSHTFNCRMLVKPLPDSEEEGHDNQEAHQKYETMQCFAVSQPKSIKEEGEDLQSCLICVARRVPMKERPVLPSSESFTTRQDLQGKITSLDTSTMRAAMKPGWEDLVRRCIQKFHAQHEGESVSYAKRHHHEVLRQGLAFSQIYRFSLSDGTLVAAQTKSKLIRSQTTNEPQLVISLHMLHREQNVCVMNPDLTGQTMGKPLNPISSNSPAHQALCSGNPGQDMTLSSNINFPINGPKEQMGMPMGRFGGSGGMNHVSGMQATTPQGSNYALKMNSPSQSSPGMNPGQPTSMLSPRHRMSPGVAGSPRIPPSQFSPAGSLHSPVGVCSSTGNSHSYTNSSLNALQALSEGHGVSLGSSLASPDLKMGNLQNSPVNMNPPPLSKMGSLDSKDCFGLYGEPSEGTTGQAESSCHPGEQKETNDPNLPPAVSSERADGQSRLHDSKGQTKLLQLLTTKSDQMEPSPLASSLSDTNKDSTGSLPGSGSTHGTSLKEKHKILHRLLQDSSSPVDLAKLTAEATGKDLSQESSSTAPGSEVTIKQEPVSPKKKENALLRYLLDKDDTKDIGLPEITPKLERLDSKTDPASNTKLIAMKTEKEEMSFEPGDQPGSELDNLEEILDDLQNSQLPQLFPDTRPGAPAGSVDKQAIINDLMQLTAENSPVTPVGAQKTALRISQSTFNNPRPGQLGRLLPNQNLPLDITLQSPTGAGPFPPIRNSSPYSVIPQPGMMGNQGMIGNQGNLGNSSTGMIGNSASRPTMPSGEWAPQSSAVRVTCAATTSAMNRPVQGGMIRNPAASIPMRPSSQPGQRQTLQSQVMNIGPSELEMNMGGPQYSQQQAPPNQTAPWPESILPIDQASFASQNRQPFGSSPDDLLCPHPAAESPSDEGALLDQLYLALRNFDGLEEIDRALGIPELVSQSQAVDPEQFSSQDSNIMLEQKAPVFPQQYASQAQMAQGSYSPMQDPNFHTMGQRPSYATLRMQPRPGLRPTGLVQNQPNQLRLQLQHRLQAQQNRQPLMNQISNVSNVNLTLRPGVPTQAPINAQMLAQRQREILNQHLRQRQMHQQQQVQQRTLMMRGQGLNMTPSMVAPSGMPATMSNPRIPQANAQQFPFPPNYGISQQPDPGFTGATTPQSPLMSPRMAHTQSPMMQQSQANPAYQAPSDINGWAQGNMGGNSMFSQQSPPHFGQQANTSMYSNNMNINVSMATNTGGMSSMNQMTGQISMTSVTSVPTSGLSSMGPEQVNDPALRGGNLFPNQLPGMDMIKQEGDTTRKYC
compound,measurement,setting,value
Cc1ccc(O)c(Nc2ncnc3ccc([N+](=O)[O-])cc23)c1,inhibition,[1],17.6%
same,inhibition,[2],23.6%
Brc1ccc2ncnc(NCc3ccco3)c2c1,inhibition,[1],32.1%
same,inhibition,[2],31.2% (active)
COCCN(C(=O)CCl)C(C(=O)NC1CCCCC1)c1ccccc1C (stereo not drawn),inhibition,[3],52.3% (active)
same,inhibition,[4],38.7% (active)
same,inhibition,[5],45.5% (active)
same,inhibition,[6],58.5% (active)
CCOc1ccc(C(=O)C(CCC(CN(C)C)C(=O)c2ccc(OCC)cc2)CN(C)C)cc1 (stereo not drawn),inhibition,[3],-1.23%
same,inhibition,[4],34.5% (active)
same,inhibition,[5],42.6% (active)
same,inhibition,[6],54.2% (active)
CC(=O)c1c(C)[nH]c(C(=O)COc2ccc3ccc(=O)oc3c2)c1C,inhibition,[1],-13.5%
same,inhibition,[2],4.04%
CCCCCCN1C2=NCCCN2c2ccccc21,inhibition,[1],1.1%
same,inhibition,[2],10.4%
Cc1ccc(C)c(NC(=O)CCc2ccc(C)o2)c1,inhibition,[1],5.55%
same,inhibition,[2],-2.65%
c1cncc(CNC2CCCc3ccccc32)c1 (stereo not drawn),inhibition,[1],0.67%
same,inhibition,[2],-8.78%
CCCCC(=O)NC(c1cccc([N+](=O)[O-])c1)c1ccc2cccnc2c1O (stereo not drawn),inhibition,[1],13.2%
same,inhibition,[2],24%
COCC1CCN(C(=O)c2cc(COc3cccc4cnccc34)on2)CC1,inhibition,[3],11.1%
same,inhibition,[4],37.7% (active)
same,inhibition,[5],3.58%
same,inhibition,[6],43.1%
Cc1ccc(C(=O)NC2CCCc3c2cnn3-c2ccc(F)cc2F)cn1 (stereo not drawn),inhibition,[1],-17.5%
same,inhibition,[2],27.2% (active)
O=C(NCCCn1ccnc1)c1ccc(N2CCCCCC2)c([N+](=O)[O-])c1,inhibition,[3],50.3% (active)
same,inhibition,[4],-23.6%
same,inhibition,[5],26.9%
same,inhibition,[6],54.3% (active)
CCOC(=O)c1c(-c2ccccc2)csc1NC(=O)c1nn(CC)cc1Br,inhibition,[1],-4.38%
same,inhibition,[2],-7.57%
COc1ccc2c(c1)c(C(=O)CN1CCN(Cc3ccccc3)CC1)c(C)n2C,inhibition,[1],-13.6%
same,inhibition,[2],-0.22%
O=C1NC[C@H](c2ccccc2)OC(=O)[C@@H](Cc2ccc(F)cc2)C/C=C\C[C@H]1CC(=O)N(CCO)Cc1ccccc1,inhibition,[1],-35%
same,inhibition,[2],-0.29%
COc1ccccc1-c1cccc(-c2nc(C(=O)N3CCCCC3)cc3c2[C@H](CCO)N(S(=O)C(C)(C)C)C3)c1 (stereo partly drawn),inhibition,[1],-56.9%
same,inhibition,[2],-21.5%
O=C(Cc1ccsc1)N1CCN(S(=O)(=O)c2cc(C(F)(F)F)cc(C(F)(F)F)c2)CC1,inhibition,[1],-14.2%
same,inhibition,[2],0.11%
O=C(NC1CCCC1)C1CCN(C(=O)c2cccc(Cl)c2)CC1,inhibition,[1],-22.6%
same,inhibition,[2],-3.66%
CCCCC(=O)NC(c1ccc(N(CC)CC)cc1)c1ccc2cccnc2c1O (stereo not drawn),inhibition,[1],69.3% (active)
same,inhibition,[2],63.8% (active)
CCCc1cc(=O)oc2c(C)c(O[C@@H]3O[C@H](CO)[C@@H](O)[C@H](O)[C@H]3O)ccc12,inhibition,[1],-6.26%
same,inhibition,[2],-0.67%
COc1ccccc1CNC(=O)C(=O)NCCC1CCCCN1S(=O)(=O)c1ccc(C)cc1 (stereo not drawn),inhibition,[1],26.4%
same,inhibition,[2],7.29%
CCCCNC(=O)C1(C)CCCCN1C(=O)c1ccc2c(c1)C(C)(C)CCC2(C)C (stereo not drawn),inhibition,[1],7.49%
same,inhibition,[2],10.7%
Cc1ccc(Cc2c(-c3ccco3)nc3c4ccccc4ccn23)cc1,inhibition,[1],-81.9%
same,inhibition,[2],-34.6%
CCOc1ccc(CCNC(=O)COC(=O)c2cc(OC)c(OC)cc2[N+](=O)[O-])cc1OCC,inhibition,[1],-11.8%
same,inhibition,[2],-2.67%
NS(=O)(=O)c1ccc(NC(=O)CCCCC(=O)Nc2ccc(S(N)(=O)=O)cc2)cc1,inhibition,[1],-1.93%
same,inhibition,[2],-4.87%
COc1ccc(S(=O)(=O)N(C)c2ccc(C(=O)NCc3ccco3)cc2)cc1OC,inhibition,[1],-12.2%
same,inhibition,[2],-0.34%
O=C(CCn1cnc(-c2ccccc2)c1-c1ccccc1)N/N=C/c1ccccc1O,inhibition,[1],18.6%
same,inhibition,[2],11.4%
CN(Cc1ccccc1)C(=O)c1ccc(NC(=O)C2CCCN(C(=O)OC(C)(C)C)C2)cc1 (stereo not drawn),inhibition,[1],-1.28%
same,inhibition,[2],8.32%
Cn1ncc(Cl)c1C(=O)NCc1cc(C(C)(C)C)n[nH]1,inhibition,[1],-8.52%
same,inhibition,[2],-4.25%
COc1ccccc1C(c1nnnn1Cc1ccco1)N1CCN(c2cccc(C)c2C)CC1 (stereo not drawn),inhibition,[1],10.7%
same,inhibition,[2],5.76%
CCN(CC)c1ccc(C=Nc2cc(C)ccc2C)c(O)c1,inhibition,[1],3.4%
same,inhibition,[2],-6.63%
COc1ccc(CN2CCN(C(=O)CCC(=O)Nc3nnc(C(F)(F)F)s3)CC2)cc1F,inhibition,[1],-1.74%
same,inhibition,[2],-4.2%
O=C(O)c1ccccc1-c1c2cc(I)c(=O)c(I)c-2oc2c(I)c(O)c(I)cc12,inhibition,[1],18.7%
same,inhibition,[2],15.7%
COC(=O)c1ccc(/C=N\NC(=O)CC(=O)NCCc2ccccc2)cc1,inhibition,[1],-1.47%
same,inhibition,[2],-15.5%
Cc1ccc2cc3cc(C(=O)NCc4ccco4)oc3nc2c1,inhibition,[1],-10%
same,inhibition,[2],36% (active)
CC(C(=O)Nc1ccon1)N1C(=O)c2ccccc2S1(=O)=O (stereo not drawn),inhibition,[1],-3.82%
same,inhibition,[2],11.8%
O=C(NCCc1ccc(F)cc1)C(=O)NCC1CCCN1S(=O)(=O)c1ccccc1 (stereo not drawn),inhibition,[1],-36.4%
same,inhibition,[2],-2.18%
O=C(NC1CC(=O)N(c2ccccc2)C1)C1CC1 (stereo not drawn),inhibition,[1],-3.45%
same,inhibition,[2],-9.3%
Cc1cccc(NC(=O)C2CCN(S(=O)(=O)c3ccc4c(c3)OCCCO4)CC2)n1,inhibition,[1],-23.6%
same,inhibition,[2],17.2%
Cc1cc(C)cc(NS(=O)(=O)c2ccc3[nH]c(=O)ccc3c2)c1,inhibition,[1],-17.7%
same,inhibition,[2],-3.07%
CC(NC(=O)COC(=O)c1cccs1)c1ccccc1 (stereo not drawn),inhibition,[1],15.5%
same,inhibition,[2],13.6%
CN1c2ccccc2C2(C)CCCC3=Cc4cccc([N+](=O)[O-])c4OC312 (stereo not drawn),inhibition,[1],-8.43%
same,inhibition,[2],11.1%
Cc1sc2ncnc(N3CCC(C(=O)Nc4cc(S(C)(=O)=O)ccc4Cl)CC3)c2c1C,inhibition,[1],14.9%
same,inhibition,[2],9.27%
CCOC(=O)c1ccc2c(c1)n(CC)c(/C=C/N(C)c1ccccc1)[n+]2CC,inhibition,[1],29.7%
same,inhibition,[2],62.3% (active)
COc1cc(C(=O)NC(=S)NNC(=O)c2cnccn2)cc(OC)c1OC,inhibition,[1],19.6%
same,inhibition,[2],-5.2%
CCOc1cccc(C(=O)Nc2nc(-c3ccc(S(=O)(=O)N4CCOCC4)cc3)cs2)c1,inhibition,[1],-29.3%
same,inhibition,[2],-6.23%
Cc1cc[n+](CC(=O)Nc2cccc(C)c2)cc1,inhibition,[1],-8.15%
same,inhibition,[2],1.99%
O=C1CCC/C1=c1\s/c(=C/c2cccnc2)c(=O)n1-c1ccccc1,inhibition,[1],25.6%
same,inhibition,[2],17.8%
Cc1ccc(S(=O)(=O)CC(CN2CCCCC2)N2CCCCC2)cc1 (stereo not drawn),inhibition,[1],4.8%
same,inhibition,[2],-1.35%
COCCn1cnc2c1c(=O)n(Cc1ccccc1C#N)c(=O)n2Cc1ccccc1,inhibition,[1],-22.2%
same,inhibition,[2],1.6%
CCOC(=O)c1cc(C#N)c(SCC(=O)OC)[nH]c1=O,inhibition,[1],1.73%
same,inhibition,[2],-9.78%
Cc1ccccc1N(C(=O)c1csnn1)C(C(=O)NC1CCCCC1)c1ccncc1 (stereo not drawn),inhibition,[1],-16%
same,inhibition,[2],-5.53%
O=C(CSc1ccccc1)Nc1nnc(-c2ccco2)o1,inhibition,[1],1.78%
same,inhibition,[2],-4.61%
CCCCCCCCNc1ncnc2[nH]ncc12,inhibition,[1],-9.61%
same,inhibition,[2],19.6%
COC(C(=O)Nc1ccc(S(=O)(=O)Nc2ccc(C)c(C)c2)cc1)c1ccccc1 (stereo not drawn),inhibition,[1],-8.72%
same,inhibition,[2],-12.5%
Cc1csc2ncnc(NCCc3ccccn3)c12,inhibition,[1],-2.8%
same,inhibition,[2],21.8%
O=C1c2cccc(OCc3ccc(F)cc3)c2CCN1Cc1ccccc1,inhibition,[1],20.6%
same,inhibition,[2],13.6%
COc1ccc(-c2csc(N3CCN(c4cc(C)nc5ccccc45)CC3)n2)cc1OC,inhibition,[1],-18%
same,inhibition,[2],20.4%
COc1ccccc1CCC(=O)Nc1cccc(S(=O)(=O)N2CCCCCC2)c1,inhibition,[1],-1.96%
same,inhibition,[2],-7.85%
COc1ccccc1C1NC(=O)NC(C)=C1C(=O)OC1CCCC(C)C1 (stereo not drawn),inhibition,[1],6.58%
same,inhibition,[2],-1.62%
CC(C)(C)c1ccc(OCCC(=O)NNC(=O)c2ccncc2)cc1,inhibition,[1],-13.7%
same,inhibition,[2],-5.17%
O=C(Nc1sc2c(c1C(=O)NCCCO)CCCC2)c1ccccc1,inhibition,[1],-30.3%
same,inhibition,[2],-14.6%
Cc1nc2ccccc2c2oc(C(=O)Nc3ccc(C(C)C)cc3)cc12,inhibition,[1],-6.16%
same,inhibition,[2],-1.6%
C=CCn1c(SCC(=O)Nc2ccccc2F)nc2ccccc2c1=O,inhibition,[1],2.78%
same,inhibition,[2],-1.24%
CC(=O)c1cc2c(C)cc(=O)oc2cc1O,inhibition,[1],19.4%
same,inhibition,[2],6.17%
Fc1cccc(CSc2nnc3ccc(-c4ccncc4)nn23)c1,inhibition,[1],21.7%
same,inhibition,[2],9.73%
CCc1ccc(CN(C)C(=O)C2CCC(=O)N(CC3CCCCC3)C2)cc1 (stereo not drawn),inhibition,[1],-5.12%
same,inhibition,[2],2.92%
C[C@H](N)c1nnc(SCC(N)=O)o1,inhibition,[1],-1.81%
same,inhibition,[2],-12.9%
COc1cccc(OCCn2cc(C(C)=O)c3ccccc32)c1,inhibition,[1],10.7%
same,inhibition,[2],30.8% (active)
COC(=O)c1ccsc1NC(=O)CN1CCN(c2ncccn2)CC1,inhibition,[1],-31.8%
same,inhibition,[2],-17.6%
